# Bioassay records from PubChem.
# FECH inh: inhibitors of human ferrochelatase, primary screen, biochemical, purified FECH, Ni-mesoporphyrin absorbance. Ni-mesoporphyrin absorbance 550 nm. calls only at 10 µM (by protocol). 20,000 compounds, 3.3% hits. AID 1671448, 2021;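 active = enzyme reaction rate more than 3 SD below the solvent-only control wells on the same plate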;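 note: lower slope than DMSO wells means FECH inhibition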
# Target sequence (P22830 whole entry, looked up): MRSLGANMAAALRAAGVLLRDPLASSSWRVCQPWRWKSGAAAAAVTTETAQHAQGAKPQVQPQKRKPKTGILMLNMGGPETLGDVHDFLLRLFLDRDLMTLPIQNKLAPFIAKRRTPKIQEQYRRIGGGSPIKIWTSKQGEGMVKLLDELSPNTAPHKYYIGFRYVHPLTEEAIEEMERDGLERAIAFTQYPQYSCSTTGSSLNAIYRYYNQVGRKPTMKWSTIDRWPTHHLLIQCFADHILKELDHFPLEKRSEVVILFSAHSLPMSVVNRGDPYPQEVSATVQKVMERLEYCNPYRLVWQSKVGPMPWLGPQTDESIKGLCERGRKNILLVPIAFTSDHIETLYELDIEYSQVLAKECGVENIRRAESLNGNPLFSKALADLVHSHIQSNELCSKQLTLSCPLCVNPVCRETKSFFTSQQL
# Numbers without * were called inactive; i = inactive; + = active, no number. Only a selection was taken, and hits are over-represented in it overall.
SMILES,FECH inh
CCc1ccc(NCc2cc(=O)n3[nH]c(NCc4ccc(Cl)cc4)nc3n2)cc1,i
CCc1cccc(NC(=O)CCC(=O)NCc2ncc[nH]2)c1,i
COc1ccc(OCC(=O)Nc2cccc(OCc3cc(=O)n4ccc(C)cc4n3)c2)cc1,i
CNC(=O)c1ccc(Cn2c(=O)c3cc(OC)c(OC)cc3n(CC(=O)N3CCCCC3C)c2=O)cc1 (stereo not drawn),i
COc1ccccc1-c1cccc(C(=O)N(C)Cc2cnc(N)nc2)c1,i
COc1ccccc1C(=O)N(Cc1nc2nc(C)cc(C)n2n1)c1ccc(C)cc1,i
CSc1nc(NCCc2ccc(S(N)(=O)=O)cc2)c(C#N)c(-c2ccc(C)cc2)n1,i
CN1CCC(Cc2noc(-c3[nH]cnc3-c3ccccc3)n2)CC1,i
COc1cc(NC(=O)CN2CCC(Oc3ncccn3)CC2)cc(OC)c1,i
CCc1ccc(NC(=O)CN2CCCN(Cc3ccc(Cl)cc3)S2(=O)=O)cc1,i
CCOc1ccc(Nc2nc(N(CC)CCO)nc3c2cnn3-c2ccccc2)cc1,i
Cc1cccc2[nH]c(CCN(C)Cc3cccc4c3OCO4)nc12,i
C=CCN(C(=O)c1cc(CC(C)C)nn1C)C1CCS(=O)(=O)C1 (stereo not drawn),i
CCOc1ccc(NC(=O)CN2CCCN(Cc3cccc(Cl)c3)S2(=O)=O)cc1,+
Cc1ccc(OCC(=O)Nc2cccc(OCc3cc(=O)n4ccc(C)cc4n3)c2)cc1,i
Cc1ccc2cc(CN3CCN(C)C(C(=O)O)C3)c(N3CCOCC3)nc2c1 (stereo not drawn),i
COc1ccc(C(=O)N(Cc2nc3nc(C)cc(C)n3n2)c2cccc(C)c2)cc1,+
Cc1ccn2c(=O)cc(COc3cccc(NC(=O)c4cccs4)c3)nc2c1,i
CN1CCCC(CCNC(=O)CCN2CCCCO2)C1 (stereo not drawn),i
OC(CN1CCOCC1)c1ccc(-c2ccc(-c3ccn[nH]3)cc2)cc1 (stereo not drawn),i
CCCc1cc(Sc2ccc(NC(=O)Nc3cccc(Br)c3)cc2)n2ncnc2n1,i
O=C(CN1CCCN(Cc2cccc(F)c2)S1(=O)=O)Nc1ccc(F)cc1,i
CCc1c(C)nc2ncnn2c1Sc1ccc(NC(=O)Nc2cc(OC)c(OC)c(OC)c2)cc1,+
CCc1c(C)nc2ncnn2c1Sc1ccc(NC(=O)Nc2cccc(C)c2)cc1,i
CCCc1cc(=O)n2[nH]c(CNc3ccc(OCC)cc3)nc2n1,i
SMILES,FECH inh
CCCNC(=O)NCc1cc(C)cc2c(C)c(CC)[nH]c12,i
CCCC(=O)Nc1nc2n(n1)C(c1c(F)cccc1Cl)C=C(c1ccccc1)N2 (stereo not drawn),+
CCCC(=O)Nc1cccc(OCc2cc(=O)n3cc(Cl)ccc3n2)c1,i
COc1ccc(CNc2nc3nc(CNc4ccccc4Cl)cc(=O)n3[nH]2)cc1,i
CCN1C(SCc2ccc(N3CCCC3=O)cc2)=NS(=O)(=O)c2ccccc21,+
CCOC(=O)c1ccccc1NC(=O)CN1CCCN(Cc2cccc(F)c2)S1(=O)=O,i
COc1ccc(CNc2nc3nc(CNc4ccccc4C)cc(=O)n3[nH]2)cc1,i
Cc1cccc(C)c1NC(=O)CN1CCN(Cc2ccccc2F)S1(=O)=O,i
COc1ccccc1CNC(=O)c1nc[nH]c1C(=O)N1CCC(O)(c2ccc(Cl)cc2)CC1,+
Fc1cccc(F)c1CCC1CCCN(Cc2cscn2)C1 (stereo not drawn),i
COc1ccc(CNc2nc3nc(CNc4cccc(C)c4)cc(=O)n3[nH]2)cc1,i
Cc1ccc(C)c(C(NC(=O)c2nnc(C)o2)c2cccnc2)c1 (stereo not drawn),i
CCc1c(C)nc2ncnn2c1Sc1ccc(NC(=O)c2ccccc2Br)cc1,i
Cc1ccc(NC(=O)CN2CCN(Cc3ccc(F)cc3)S2(=O)=O)cc1,i
CC(C)c1ccc(S(=O)(=O)NCc2nc3cccnc3n2Cc2ccccc2)cc1,i
Cc1cc(C)cc(Oc2cc(SCC(=O)Nc3ccccc3C)ncn2)c1,+
O=C(NC1CCCC1)c1nc[nH]c1C(=O)NC1CC1,i
CCCc1cc(=O)n2[nH]c(CNc3ccc(Br)cc3)nc2n1,+
COC(=O)c1cc2ccsc2n1CC(=O)Nc1ccc(F)cc1,i
Cc1ccccc1CCC1CCCN(CCO)C1 (stereo not drawn),i
O=C1c2ccccc2C(=O)N1c1nc2n(n1)C(c1ccc(F)cc1)C=C(c1ccc(Cl)cc1)N2 (stereo not drawn),i
CCOc1ccccc1NC(=O)CN1CCN(Cc2ccc(F)cc2Cl)S1(=O)=O,+
CC(C)c1cc(=O)n2[nH]c(CNc3ccc(Br)cc3)nc2n1,+
O=S(=O)(c1ccccc1)N1CCC(n2c(C(F)(F)F)nc3cccnc32)CC1,i
Cn1cc(CN(Cc2cc3cc4c(cc3[nH]c2=O)OCO4)C2CC2)cn1,i
SMILES,FECH inh
CCOc1ccc(NS(=O)(=O)c2ccc3c(c2)CCN3C(=O)CCC(=O)N2CCOCC2)cc1,i
CCc1c(C)nc2ncnn2c1Sc1ccccc1NC(=O)c1cc(OC)cc(OC)c1,i
CNC(=O)[C@@H]1C[C@@H](N)CN1C(=O)CCc1ccc(-c2ccc(C)cc2)o1,i
Cc1ccc(Cl)cc1N(C)C(=O)C1CCCN(c2ncnc3c2nc2n3CCCCC2)C1 (stereo not drawn),i
CCC(=O)Nc1ccccc1-c1nnc(SCC(=O)Nc2ccccc2Cl)[nH]c1=O,i
Cc1ccn2c(=O)cc(COc3cccc(NC(=O)c4ccccc4)c3)nc2c1,i
O=C(c1cccs1)N1CC[C@@H](c2ccc3ccccc3c2)[C@H](O)C1,+
Cc1cccc(N2CCN(c3ncc(NS(=O)(=O)c4ccc(F)cc4)cc3C(=O)O)CC2C)c1 (stereo not drawn),i
CC(=O)OC12CC3C[C@@H](C1)CC(C(=O)NCC1CCCN(C)C1)(C3)C2 (stereo partly drawn),i
CC(C)c1ccc(NC(=O)CN2C(=O)CN(C)C(=O)c3ccccc32)cc1,i
CC(C)(C)NC(=O)c1ccccc1NC(=O)CN1c2ccc(F)cc2-c2ccccc2S1(=O)=O,i
Cc1nn(-c2cc(N3CCCC3)ncn2)c(C)c1CCC(=O)NC1CCCCCC1,i
CCOC(=O)c1ccc(NC(=O)CN2CCCN(Cc3ccc(C)cc3)S2(=O)=O)cc1,i
O=c1cc(CN2CCCCC2)nc2nc(NCc3ccccc3)[nH]n12,i
O=C(NCCc1c[nH]c2ccccc12)c1nc[nH]c1C(=O)NCc1ccccc1,+
CCN1C(SCC(=O)Nc2cccc(C)c2C)=NS(=O)(=O)c2ccccc21,+
CC(C)Cc1ccc(S(=O)(=O)NCc2nc3cccnc3n2Cc2ccccc2)cc1,i
CCCNC(=O)c1ccc(Cn2c(=O)c3cc(OC)c(OC)cc3n(CC(=O)NC(C)CC)c2=O)cc1 (stereo not drawn),i
CCCc1nc2nc[nH]n2c(=O)c1NC(=O)Nc1ccc(Br)cc1,i
COc1ccccc1-n1cc(C(=O)N2CCCC(O)(CN(C)C)CC2)cn1 (stereo not drawn),i
COc1ccc(CN2CCCN(CC(=O)Nc3ccc4c(c3)OCO4)S2(=O)=O)cc1,i
CCC/C=C/c1cc(C(=O)O)cc(S(=O)(=O)N2CCCC2)c1,i
CCc1c(C)nc2ncnn2c1Sc1ccc(NC(=O)c2ccccc2)cc1,i
O=C(O)c1cccc(CC2CCN(Cc3cnc(-c4ccco4)nc3)C2)c1 (stereo not drawn),i
CCn1nc(C)c(C(=O)NC(C)Cc2cc(C)[nH]n2)c1C (stereo not drawn),i
